This is a sample that favours compounds with a hit; in the whole collection about 3.3% have one here.
SUMO HTRF inh = blocks human SUMOylation mediated by UBC9; AID 2006; HTRF SUMOylation assay, SAE1/SAE2 + UBC9, in vitro; 290,000 compounds, 0.36% hits; inhibition, % at 35 µM; P63279; in the data active means inhibition above about 50%, passing the limit was not always enough; inconclusive means no clear call, values can overlap the other calls
Target sequence (P63279 whole entry, looked up): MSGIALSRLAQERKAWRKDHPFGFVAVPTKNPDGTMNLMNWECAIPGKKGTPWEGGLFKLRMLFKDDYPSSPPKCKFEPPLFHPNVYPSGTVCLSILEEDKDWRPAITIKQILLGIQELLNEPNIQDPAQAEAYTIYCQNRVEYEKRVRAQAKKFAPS
GRIN3A LBD mod = NR3A (human) ligand-binding domain modulation; NR3A LBD differential scanning fluorimetry, Tm shift; 0% = protein alone, 100% = glycine-bound protein; 340,000 compounds, 2.5% hits; Tm shift relative to glycine control, % at 25 µM;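 active means melting temperature shift of at least 10% of the positive control shift, at one fixed dose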
UBC13 inh = human UBC13 polyubiquitination inhibition | UBC13 polyubiquitin chain formation, TR-FRET | 330,000 compounds, 0.47% hits | inhibition, % at 20 µM | AID 485273 | P61088; in the data active means inhibition above about 45%, passing the limit was not always enough; inconclusive means no clear call, values can overlap the other calls
Target sequence (P61088 whole entry, looked up): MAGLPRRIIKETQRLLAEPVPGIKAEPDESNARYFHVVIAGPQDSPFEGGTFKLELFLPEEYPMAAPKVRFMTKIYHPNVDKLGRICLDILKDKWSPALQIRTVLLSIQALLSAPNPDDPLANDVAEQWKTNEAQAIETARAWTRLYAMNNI
sPLA2-III inh = Inhibits HGIII-sPLA2 liposome hydrolysis, primary screen; Q9NZ20; inhibition, % at 12.2 µM; 370,000 compounds, 0.56% hits; QFRET BODIPY PC-A2 liposome hydrolysis, fluorescence;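 active means inhibition above mean plus 3 SD of compounds lying within the high and low control bounds, cut at about 19% in these data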
Casp3 counter = counter-screen for UBC13 inhibitors: human caspase-3 inhibition | shares compounds with UBC13 inh | Recombinant caspase-3, Caspase-Glo 3/7 luminescence, 60 min | inhibition, % at 20 µM | 1,400 compounds, 4% hits | AID 488856;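 active means mean inhibition across replicates above about 26%, limit read from the data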
Target sequence (P42574 whole entry, looked up): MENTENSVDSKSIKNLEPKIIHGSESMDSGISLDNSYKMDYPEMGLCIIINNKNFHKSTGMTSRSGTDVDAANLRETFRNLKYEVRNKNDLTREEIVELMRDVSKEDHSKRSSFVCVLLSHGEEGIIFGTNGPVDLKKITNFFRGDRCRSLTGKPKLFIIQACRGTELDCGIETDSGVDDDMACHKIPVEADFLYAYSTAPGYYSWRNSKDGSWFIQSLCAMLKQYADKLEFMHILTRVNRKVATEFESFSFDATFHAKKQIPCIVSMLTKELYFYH
UBC13 confirm = confirmation of human UBC13 polyubiquitin inhibitors; shares compounds with UBC13 inh; UBC13 polyubiquitination, TR-FRET, biochemical; inhibition, % at 10 µM; 1,400 compounds, 68% hits; AID 488859; in the data active means inhibition above about 45%; inconclusive means no clear call, values can overlap the other calls
A number is an active result; 0 = inactive; ? = inconclusive; - = not tested or not shown.

SMILES	SUMO HTRF inh	GRIN3A LBD mod	UBC13 inh	sPLA2-III inh	Casp3 counter	UBC13 confirm
Cc1nc2ccccc2n1C1CCN(CC(=O)Nc2ccccc2Br)CC1	0	0	58	0	0	74
CC1(C)Cc2c(sc(NC(=O)C(=O)N3CCCC3)c2C(N)=O)CO1	0	0	86	0	0	105
Cc1ccc(-n2c(SCC(=O)c3ccc(F)cc3)nnc2-c2cnccn2)cc1	-	-	-	0	-	-
Cc1ccccc1NC(=O)c1c(C)[nH]c(=S)c(C#N)c1-c1ccc(Cl)cc1	0	0	50	0	0	?
CC(C)[C@H]1/C(=C/C2CC2)N2C(=O)C[C@H](c3cccc(C(F)(F)F)c3)N=C2N1Cc1ccc2c(c1)OCO2	-	-	-	0	-	-
C(=Cc1c[nH]c2ccccc12)c1nccc2ccccc12	-	0	-	0	-	-
O=C(COC(=O)CCCCCN=C1NS(=O)(=O)c2ccccc21)Nc1ccc(Cl)c(Cl)c1	0	22	49	0	0	0
COC(=O)c1cc(-c2cc3ccccc3o2)c(=O)n2c1CCC2	-	-	-	0	-	-
CC[C@H](C)Cc1cn([C@@H](CCCCN)C(=O)NCCCCCCCCCCC(=O)N2CCNCC2)nn1	-	0	47.0	0	0	45.0
O=C(NCCCN1CCN(c2ccccc2)CC1)C1CCCN(c2ncnc3c2nc2n3CCCCC2)C1 (stereo not given)	0	0	80	0	0	101
O=C(OCC#CCSc1nnc(-c2cccc3ccccc23)o1)c1cccc(C(F)(F)F)c1	-	-	-	0	-	-
COc1ccc2cc(-c3cccc4[nH]cc(C)c34)ccc2c1	-	-	-	0	-	-
CCOC(=O)c1c(C)n(-c2ccc(C)cc2)c2ccc(OCC(O)CNCCCO)cc12 (stereo not given)	0	0	62	0	0	64
COc1cccc(OC)c1C(=O)Nc1cccc(S(=O)(=O)Nc2ccccc2Cl)c1	-	0	0	0	-	-
COC(=O)c1c(NC(=O)C(=O)N2CCCC2)sc2c1CC(C)(C)OC2	0	0	48	0	0	100
c1csc(CNc2ncnc3ccc(-c4ccc5c(c4)OCO5)cc23)n1	-	-	-	0	-	-
O=C(Sc1cccc2cccnc12)c1ccc(F)cc1	0	-	0	0	-	-
O=C(NC1CCCC1)C1CCN(S(=O)(=O)c2ccc3[nH]c(=O)oc3c2)CC1	-	-	-	0	-	-
Cc1ccc(NC(=O)CN(C)C(=O)c2ccc3[nH]c4c(c3c2)CC(C)CC4)cc1 (stereo not given)	-	0	66	0	0	48
CCOC(=O)CCSc1nc(C)c2cc(OC)ccc2n1	0	0	0	0	-	-
CCCCCc1cc(=O)oc2c(C(CCN3CCCC3)c3cc(OC)c(OC)c(OC)c3)c(OC)cc(OC)c12 (stereo not given)	0	0	80	0	0	73
O=C(/C=C/c1ccc(Br)cc1)c1ccco1	0	0	0	0	-	-
COc1ccc(C[C@H]2CN3C(=NC[C@@H]3C(C)C)N2CCNC(=O)CCC2CCCCC2)cc1	0	0	53	0	0	0
C=CCN1[C@H](CO)[C@H](c2ccc(C#CC3(O)CCCC3)cc2)[C@@H]1C#N	-	-	-	0	-	-
Cc1ccccc1-c1nnc2n1N=C(c1ccc(O)c(O)c1)CS2	-	-	-	0	-	-
SMILES	SUMO HTRF inh	GRIN3A LBD mod	UBC13 inh	sPLA2-III inh	Casp3 counter	UBC13 confirm
CCCC[C@@H](CN[C@H](C)CNC)NCC1CCC(C(C)(C)C)CC1 (stereo not given in full)	0	0	61.4	0	0	0
Cc1cc(C(=O)NN)c2cc(Br)ccc2n1	0	0	0	0	-	-
O=C(Cc1ccccc1)Nc1ccc(NC(=O)c2ccco2)cc1	0	0	0	0	-	-
COC(=O)C1=C(C)N(Cc2ccccc2)C(=NCc2cccc(Cl)c2)N[C@H]1c1ccccc1	-	0	70	-	0	67
COc1ccc(NC(=O)CSc2nc3ccsc3c(=O)n2CCCCCC(=O)O)cc1	0	0	61.6	0	0	78.6
O=C(COC(=O)/C=C/c1cccs1)Nc1nc(-c2ccccc2)cs1	0	0	0	0	-	-
O=C(NCCCN1CCCCC1)C1CCN(c2ncnc3c2nc2n3CCCCC2)CC1	0	0	73	0	0	86
CCOC(=O)CSc1nc(C(C)(C)C)cc(C(F)(F)F)c1C#N	0	0	47.2	0	0	0
FC(F)(F)c1cc(CCN2CCNC[C@@H]2c2ccccc2)cc(C(F)(F)F)c1	-	0	66	0	0	62
CCC(=O)N(C)C[C@@H]1[C@H](c2ccc(C3=CCCCC3)cc2)[C@H](CO)N1C(=O)CC	-	-	-	0	-	-
COc1ccc(-c2nn(-c3ccccc3)cc2/C=N/Nc2cccc(C(=O)O)c2)cc1	0	0	-	0	-	-
C[C@@]12C[C@@H]3C(=O)N(Cc4ccccc4)CC(=O)N3[C@@H]1N(S(=O)(=O)c1ccccc1)c1ccccc12	-	-	-	0	-	-
C=CCNC(=O)CN(C(=O)c1ccncn1)c1cccc(Br)c1	-	-	-	0	-	-
O=C(Cn1c(O)c(/C=C2\C=Nc3ccc(Br)cc32)sc1=O)N1CCCC1	0	0	0	0	-	-
CC(=O)O[C@H]1[C@@H](O)[C@H](O)[C@H](Oc2c(O)c(C)c3c4c2[C@@H](C)CC[C@@H]4[C@@H](C)C[C@H]3C=C(C)C)O[C@H]1C	-	0	52	0	0	0
CSCCC(NC(=O)COc1ccccc1)C(=O)N1CCC(C(N)=O)CC1 (stereo not given)	-	0	68	0	0	86
O=C1Nc2cc(C(=O)NCCCN3CCOCC3)ccc2S/C1=C/c1cccc(Cl)c1	0	0	57	0	0	72
COc1cc(NC(=S)NCCN2CCOCC2)cc(OC)c1OC	0	0	61	0	0	0
CC(=O)O[C@@H]1CCC[C@@]2(C(=O)N(Cc3ccccc3)c3ccc(-c4c(C)noc4C)cc32)[C@H]1NC(=O)CCc1ccccc1	-	-	-	0	-	-
Oc1cccc(NC(=S)N=Nc2c(O)[nH]c3ccc(Br)cc23)c1	0	0	86	0	0	?
C=CCNC(=O)NC(=O)CSc1nnc(C(F)(F)F)n1C	0	0	48	0	0	0
O=c1c2sccc2[nH]c(=S)n1-c1ccccc1	0	0	64.6	0	0	?
COC(=O)[C@]1(C)CN(C(=O)OC(C)(C)C)C2=C1C(=O)C[C@](C)(C(=O)OC(C)(C)C)C2	-	-	-	0	-	-
